KCNQ2 enhance: potentiators of rat KCNQ2 potassium channel; AID 2239, 2010; B-score at 10 µM; 310,000 tested, 0.54% active; Potassium voltage-gated channel subfamily KQT member 2 (Rattus norvegicus), O88943; CHO-K1 KCNQ2, FluxOR thallium flux fluorescence; hits give high values;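 active = fluorescence ratio B-score at least 3 SD of library B-scores, with initial fluorescence B-score within 3 of them, cut at about 5.3 in these data; same plate scores as AID 2156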;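 note: B-score of peak minus minimum over baseline fluorescence ratio after K+ and Tl+ stimulus; positive B-score means potentiation of KCNQ2 with more thallium influx and brighter signal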
KCNQ2 block: rat KCNQ2 potassium channel inhibitors, primary screen, cell-based, CHO-K1, FluxOR thallium flux, B-score | Potassium voltage-gated channel subfamily KQT member 2 (Rattus norvegicus), O88943 | 20 min; hits give low values | B-score at 10 µM | 310,000 tested, 1.1% active | AID 2156, 2009;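 active = fluorescence ratio B-score at most minus 3 library SDs, with starting brightness B-score within 2 library SDs, cut at about -5.5 in these data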
Kir21 confirm: mouse Kir2.1 channel blockers, retest, confirmation, cell-based, FluxOR thallium flux, duplicate. Kir2.1-expressing cells, FluxOR thallium flux fluorescence; hits give low values. AID 2032, 2009. 2,300 tested, 41% active. Tl flux remaining, % of negative control (hits give low values), % at 10 µM. shares compounds with KCNQ2 enhance;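 active = Primary-screen hit whose thallium flux fell at least 3 control SD below untreated wells in both duplicates, with normal baseline fluorescence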;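 note: 0% = blank wells without stimulus and 100% = stimulated no-compound controls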
HEK293 Tl flux: alters thallium flux in parental HEK293 cells, Kir2.1 counter-screen | 2,300 tested, 19% active | FluxOR signal as % of negative control (100 = no effect), % at 10 µM | shares compounds with KCNQ2 enhance | FluxOR thallium flux fluorescence; 0% = unstimulated blank wells;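 active = dye signal at least 3 control SD above or below untreated wells in both duplicates, raw fluorescence within 3, either direction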;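 note: percent is based on the flux ratio of peak minus minimum fluorescence over baseline F0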
CHO-K1 ctr: nonspecific thallium flux increase in parental CHO-K1, confirmation, counter-screen for KCNQ2 potentiator project, cell-based, FluxOR thallium flux, duplicate | parental CHO-K1 cells, FluxOR thallium flux fluorescence; zero = vehicle mean+3SD, 100% = vehicle-minus-blank window | shares compounds with KCNQ2 enhance | activity increase over 3SD of controls, % at 10 µM | 1,200 tested, 43% active | AID 2282, 2010;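 active = signal rise of at least 3 SD above the untreated control mean, in both duplicate wells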;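 note: counter screen of KCNQ2 potentiator hits so any rise reflects channel-independent effects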
KCNQ1 sel pot: human KCNQ1 channel potentiation off-target, confirmation, selectivity assay for KCNQ2 potentiator project, cell-based, CHO, FluxOR thallium flux | CHO KCNQ1 stable, FluxOR thallium flux fluorescence; beyond 3SD, as % of vehicle-control signal | 1,200 tested, 28% active | AID 2283, 2010 | shares compounds with KCNQ2 enhance | activation over 3SD threshold, % at 10 µM;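 active = fluorescence ratio rise of at least 3 SD of vehicle wells above their mean, in both replicate wells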;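 note: 0% = vehicle mean plus 3 SD and 100% = vehicle minus unstimulated blank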
KCNQ2 pot confirm: rat KCNQ2 channel potentiators, confirmation, cell-based, CHO, FluxOR thallium flux, duplicate; AID 2287, 2010; 1,200 tested, 68% active; shares compounds with KCNQ2 enhance; CHO-KCNQ2 cells, FluxOR thallium flux fluorescence; potentiation, less the hit threshold, % at 10 µM;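 active = fluorescence ratio rising 3 SD or more over the vehicle control mean in both replicates, plus primary screen hit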;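 note: peak minus minimum thallium fluorescence divided by baseline after K/Tl stimulus; 0% = vehicle mean plus 3 SD and 100% = vehicle minus unstimulated blank difference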
Kir21 spec: mouse Kir2.1 channel activation off-target, confirmation, selectivity assay for KCNQ2 potentiator project, cell-based, HEK293, FluxOR thallium flux. HEK293 Kir2.1, FluxOR thallium flux fluorescence. activity over 3SD threshold, % at 10 µM. 1,200 tested, 2% active. shares compounds with KCNQ2 enhance. AID 2345, 2010;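 active = fluorescence ratio rise of at least 3 SD above the vehicle-control mean, seen in both replicates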;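 note: 0% = vehicle mean plus 3 SD and 100% = vehicle minus no-stimulus blank window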
KCNQ2 W236L pot: potentiators of retigabine-insensitive KCNQ2 W236L, mechanism study for KCNQ2 potentiator project, cell-based, rat KCNQ2 W236L, CHO, automated patch clamp | shares compounds with KCNQ2 enhance | automated patch clamp current | current increase over 3SD of negative controls (%), hits give high values, % at 25 µM | 940 tested, 10% active | AID 2558, 2010;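 active = current increase at least 3 SD of the untreated controls above them in both duplicate recordings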
Target sequence (O88943 whole entry W236L, looked up): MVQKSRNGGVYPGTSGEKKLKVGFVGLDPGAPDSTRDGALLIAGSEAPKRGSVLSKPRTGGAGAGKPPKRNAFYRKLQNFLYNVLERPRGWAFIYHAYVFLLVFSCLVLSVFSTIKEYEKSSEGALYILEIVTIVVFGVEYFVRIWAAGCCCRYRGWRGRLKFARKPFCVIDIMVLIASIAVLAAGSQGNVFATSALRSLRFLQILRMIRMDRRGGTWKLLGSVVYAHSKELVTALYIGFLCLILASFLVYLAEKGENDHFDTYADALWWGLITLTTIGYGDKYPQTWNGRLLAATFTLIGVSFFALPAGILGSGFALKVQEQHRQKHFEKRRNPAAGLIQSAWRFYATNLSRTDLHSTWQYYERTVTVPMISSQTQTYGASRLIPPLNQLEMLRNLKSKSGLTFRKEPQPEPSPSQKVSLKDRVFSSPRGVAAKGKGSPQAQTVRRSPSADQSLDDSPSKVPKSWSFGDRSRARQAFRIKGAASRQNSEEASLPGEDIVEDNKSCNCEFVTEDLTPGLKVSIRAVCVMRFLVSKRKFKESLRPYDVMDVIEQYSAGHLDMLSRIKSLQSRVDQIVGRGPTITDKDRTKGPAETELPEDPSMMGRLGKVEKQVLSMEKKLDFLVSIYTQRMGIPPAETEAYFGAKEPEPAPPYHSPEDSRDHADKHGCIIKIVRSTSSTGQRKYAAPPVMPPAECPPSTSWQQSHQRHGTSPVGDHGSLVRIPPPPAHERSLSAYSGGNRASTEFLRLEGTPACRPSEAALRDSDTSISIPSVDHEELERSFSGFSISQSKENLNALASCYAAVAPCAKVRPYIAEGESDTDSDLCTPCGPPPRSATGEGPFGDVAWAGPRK
An asterisk follows results filed as active; i = inactive; · = not tested or not shown. Hits are enriched below; roughly 1.6% of the tested compounds scored in any of these assays.

SMILES | KCNQ2 enhance | KCNQ2 block | Kir21 confirm | HEK293 Tl flux | others
COC(=O)c1sc(NC(=O)c2ccco2)nc1C | 0.18 | i | · | ·
COc1ccc(CNCC(O)COc2ccc(C(C)(C)c3ccccc3)cc2)cc1 (configuration not stated) | · | i | 41%* | 65%*
CCCCN(CCCC)c1ccc(C(=O)c2ccccc2C(=O)O)c(O)c1 | 8.9* | i | i | i | CHO-K1 ctr=-7;KCNQ1 sel pot=-22;KCNQ2 pot confirm=-2;Kir21 spec=-38;KCNQ2 W236L pot=i
N#Cc1nc(COc2ccc(F)cc2)oc1N1CCCC1 | · | i | · | ·
O=C(Nn1c(-c2ccc(F)cc2)nc2ccccc2c1=O)C1CCCCC1 | · | i | · | ·
O=C(COC(=O)c1c(Cl)cccc1Cl)Nc1cc(Cl)ccc1Oc1ccccc1 | · | i | · | ·
Cc1noc(C)c1CSCC(=O)Nc1ccccc1N1CCCCC1 | · | i | 56%* | 76%*
COc1ccccc1N1C(=O)c2ccc(C(=O)Nc3ccc(C(=O)O)cc3)cc2C1=O | 0.47 | i | · | ·
COc1ccccc1N1CCN(c2nc3ccccn3c(=O)c2C=O)CC1 | 0.59 | i | · | ·
CC(=O)Nn1c(-c2ccccc2)cc2ccccc21 | 0.7 | i | · | ·
Cc1ccc(CNC(=O)COC(=O)c2ccc(Cl)c(N)c2)cc1 | · | i | · | ·
CCOc1cc(CNCCO)cc(Br)c1OCc1cccs1 | 0.12 | i | 23%* | i
CC(C)CNC(=O)C(=O)NNC(=O)c1ccco1 | · | i | · | ·
COc1ccc(C(=O)/C=C/c2cccc(OCc3ccccc3)c2)cc1CSCC(=O)O | · | i | 74%* | i
COCCNCC(O)CON=C1c2ccccc2-c2ccccc21 (configuration not stated) | · | i | 32%* | i
CC(O)CNc1nc2sc3c(c2c(=O)n1Cc1ccco1)CCCCC3 (configuration not stated) | 1 | i | · | ·
O=C(O)CC(NC(=O)Cc1ccc([N+](=O)[O-])cc1)c1ccc2c(c1)OCO2 (configuration not stated) | · | i | · | ·
Brc1ccccc1OCCNCc1ccccc1 | · | i | · | ·
Cc1ccc(C)c(/C=C/C(=O)c2ccccc(=O)c2O)c1 | 18* | i | i | 144%* | CHO-K1 ctr=33*;KCNQ1 sel pot=36*;KCNQ2 pot confirm=-4;Kir21 spec=-40;KCNQ2 W236L pot=i
CCOC(=O)COc1nc(-c2ccccc2)cc(-c2ccco2)c1C#N | 2.4 | i | · | ·
COc1ccc(CCNC(=O)CSc2nnc(-c3ccccc3)c3ccccc23)cc1OC | · | i | · | ·
CC(C)CNS(=O)(=O)c1ccc(CCC(=O)N2CCC(C(N)=O)CC2)cc1 | 0.47 | i | · | ·
c1ccc(CSc2nnc(-c3cccs3)n2Cc2ccco2)cc1 | -6 | -6* | 65%* | i
Cn1c(N)c(C(=O)c2ccc(Cl)cc2)c(=O)n(C)c1=O | 1.1 | i | · | ·
COc1cc(OC)c(C(=O)OCC(=O)NCCC2=CCCCC2)cc1OC | 0.02 | i | · | ·
SMILES | KCNQ2 enhance | KCNQ2 block | Kir21 confirm | HEK293 Tl flux | others
O=C(Nc1cccc(N=Cc2cc(Br)cc(Br)c2O)c1)c1ccco1 | 9.3* | i | i | i | CHO-K1 ctr=56*;KCNQ1 sel pot=49*;KCNQ2 pot confirm=15*;Kir21 spec=-36;KCNQ2 W236L pot=i
Cc1ccc(N2CCN(S(=O)(=O)c3ccc4oc(=O)ccc4c3)CC2)c(C)c1 | 1.8 | i | · | ·
COc1ccc(S(=O)(=O)N(CC(=O)NCc2cccnc2)c2ccc(C)cc2)cc1OC | 0.4 | i | · | ·
Cc1ccc(/C=C/C(=O)c2ccc(C)cc2)cc1 | · | i | · | ·
CC(C)C[C@H](NC(=O)NC1CCCc2ccccc21)C(=O)O (some centres not stated) | · | i | · | ·
Cc1ccc(C(=O)NNC(=O)CSc2n[nH]c(-c3cccnc3)n2)cc1 | · | i | · | ·
CN1CCC(OC(=O)c2ccccc2)CC1 | 0.61 | i | · | ·
CCCOc1cccc(-c2cc(C(=O)N/N=C/c3ccccn3)c3ccccc3n2)c1 | 5.5* | i | i | i | CHO-K1 ctr=-13;KCNQ1 sel pot=-36;KCNQ2 pot confirm=-26;Kir21 spec=-41
CCc1nnc(NC(=O)c2cc(-c3ccccn3)nc3ccc(Br)cc23)s1 | · | i | · | ·
Cc1ccc(N/C=C/C(=O)C(C)(C)C)c(O)c1 | 8.3* | i | i | i | CHO-K1 ctr=-1;KCNQ1 sel pot=2.9*;KCNQ2 pot confirm=8.3*;Kir21 spec=-21;KCNQ2 W236L pot=i
Cc1ccc(CNC(=O)C(Cc2ccccc2)NS(=O)(=O)c2cccs2)cc1 (configuration not stated) | 3.3 | i | · | ·
CCOC(=O)N1CCN(S(=O)(=O)c2c(C)nc3sccn3c2=O)CC1 | 1.4 | i | · | ·
CC(C)C1Cc2c(sc3[nH]c(=S)n(Cc4ccccc4)c(=O)c23)CO1 (configuration not stated) | 7.3* | i | i | 396%* | CHO-K1 ctr=19*;KCNQ1 sel pot=-9;KCNQ2 pot confirm=52*;Kir21 spec=-13;KCNQ2 W236L pot=i
S=c1nc(C2CC2)[nH]c2ccccc12 | 16* | i | i | 341%* | CHO-K1 ctr=17*;KCNQ1 sel pot=-11;KCNQ2 pot confirm=46*;Kir21 spec=-18;KCNQ2 W236L pot=i
Cc1cc(C)c(S(=O)(=O)NCCc2ccccc2)c(C)c1 | · | i | 50%* | i
CCN(CC(=O)Nc1ccc2c(c1)OCCO2)C(=O)c1ccc(C)c(S(=O)(=O)N2CCOCC2)c1 | 0.79 | i | · | ·
O=C(NC(=S)Nc1ccccc1N1CCCCC1)c1ccco1 | 3.7 | i | · | ·
CN(C)CC1CCCCC1C1(O)c2ccccc2CSc2sccc21 (configuration not stated) | 1.5 | i | 69%* | i
Cc1ccc(-c2cc(-c3ccc(C)o3)nc(N)c2C#N)cc1 | · | i | · | ·
CN1CCN(CCCN2c3ccccc3Sc3ccc(Cl)cc32)CC1 | -9.1 | -9.1* | 14%* | i
O=C(O)c1cc(-c2ccc(Br)s2)nc2ccccc12 | · | i | · | ·
